The list is not random: actives were taken first. Their share in the collection is about 28%.
CYP2C19 act – human CYP2C19 activators, primary screen, biochemical, luminescence; recombinant CYP2C19, luciferin-H EGE luminescence; stronger effect = higher value; 0 = fully inhibited enzyme, 1 = untreated enzyme; AID 1025, 2008; activation factor at 5 µM; 96,000 tested, under 10 active;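 active = activation factor of at least 2 at 5 µM in the primary screen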
CYP2C9 inh – blockers of cytochrome P450 2C9 activity – biochemical, luminescence, ADME assay, primary screen | P11712 | CYP2C9 Supersomes, luciferin-H conversion | inhibition, % at 5 µM | hit rate 20% among 96,000;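 active = blocking of liver enzyme CYP2C9 beyond about 50% at 5 µM, limit read from the data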
CD11b adhes enh – enhancers of CD11b/CD18 adhesion to fibrinogen, primary screen, K562 cells, luminescence | Integrin beta-2 (Homo sapiens) + Integrin alpha-M (Homo sapiens), P05107+P11215 | ATPlite luminescence | activation, % at 10 µM | hit rate 0.07% among 93,000 | AID 1499, 2009;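 active = 10 µM primary screen giving 50% or more activity, confirmed by 40% or more on retest at that dose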
Target sequence (P05107 whole entry, looked up, other chains not shown): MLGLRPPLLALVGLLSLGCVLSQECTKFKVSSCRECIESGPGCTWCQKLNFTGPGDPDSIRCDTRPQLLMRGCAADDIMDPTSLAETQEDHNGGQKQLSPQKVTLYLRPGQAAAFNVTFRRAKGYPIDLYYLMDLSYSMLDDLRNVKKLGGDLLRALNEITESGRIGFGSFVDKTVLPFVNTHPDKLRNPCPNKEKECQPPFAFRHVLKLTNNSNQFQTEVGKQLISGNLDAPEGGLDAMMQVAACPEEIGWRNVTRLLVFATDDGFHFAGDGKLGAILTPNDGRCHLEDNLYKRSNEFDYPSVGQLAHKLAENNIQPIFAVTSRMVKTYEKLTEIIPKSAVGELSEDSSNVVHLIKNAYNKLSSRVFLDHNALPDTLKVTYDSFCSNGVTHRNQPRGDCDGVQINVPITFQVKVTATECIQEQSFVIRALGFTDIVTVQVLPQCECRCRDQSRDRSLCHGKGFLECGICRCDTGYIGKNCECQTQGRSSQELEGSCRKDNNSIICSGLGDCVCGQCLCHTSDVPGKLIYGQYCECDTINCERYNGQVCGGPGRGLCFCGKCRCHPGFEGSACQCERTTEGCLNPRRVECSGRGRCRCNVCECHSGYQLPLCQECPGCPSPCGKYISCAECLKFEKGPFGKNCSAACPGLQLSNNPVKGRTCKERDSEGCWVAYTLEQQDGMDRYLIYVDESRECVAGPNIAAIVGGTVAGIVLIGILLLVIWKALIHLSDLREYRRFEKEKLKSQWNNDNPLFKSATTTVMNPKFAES
CYP2C9 activ – human CYP2C9 activators, primary screen, biochemical, luminescence | hit rate 1.4% among 96,000 | recombinant CYP2C9, luciferin-H conversion; stronger effect = higher value; factor 1 = untreated enzyme, 0 = blocked | AID 1024, 2008 | activation factor at 5 µM;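 active = activation factor of 2 or more for CYP2C9 at a 5 µM dose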
CYP2C19 inhib – blockers of cytochrome P450 2C19 activity – biochemical, luminescence, ADME assay, primary screen. P33261. CYP2C19 Supersomes, luciferin-H EGE luminescence, 30 min. inhibition, % at 5 µM. hit rate 21% among 96,000;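 active = CYP2C19 inhibition above a set limit at 5 µM in the primary screen, cut at about 50% in these data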
CD11b adhes inh – inhibitors of CD11b/CD18 adhesion to fibrinogen, primary screen, K562 cells, luminescence | inhibition, % at 10 µM | ATPlite luminescence; Mn2+ added to activate the integrin | Integrin beta-2 (Homo sapiens) + Integrin alpha-M (Homo sapiens), P05107+P11215 | AID 1497, 2009 | hit rate 0.54% among 93,000;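 active = primary inhibition of 50% or more at 10 µM, then 40% or more on retest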
Each line names hits and unclear results; the compound was inactive in the other large screens.

COc1ccc(N2C(=O)CSC2c2ccncc2)cc1 (stereo unspecified)	CYP2C9 inh 58.0
Cc1ccccc1-c1noc(-c2ccccc2F)n1	none
Cc1c(Cl)cccc1NC(=O)CN1CCC(NC(=O)C2CCCCC2)CC1	none
Cc1cc(S(=O)(=O)N(Cc2ccccn2)Cc2ccco2)ccc1-n1cnnn1	CYP2C9 inh 54, CYP2C19 inhib 75
O=C1c2ccccc2C(=O)N1CC(O)COCc1ccccc1 (stereo unspecified)	CYP2C19 inhib 81 (no result: CD11b adhes enh, CD11b adhes inh)
COC(=O)c1c(NC(=O)CC2Nc3ccccc3NC2=O)sc(C)c1C (stereo unspecified)	none (no result: CD11b adhes enh, CD11b adhes inh)
N#C/C(=C\c1cn(CCOc2ccccc2)c2ccccc12)C(=O)NCC1CCCO1 (stereo unspecified)	CYP2C9 inh 92, CYP2C19 inhib 58
Cc1cc(C)c2c(=O)n(-c3ccccc3)[nH]c2n1	none
COCCCNC(=O)COc1ccc(S(=O)(=O)Nc2ccccc2)cc1	none
CCN(CC)S(=O)(=O)c1ccc(C(=O)NCc2cccs2)cc1	CYP2C9 inh 53.2
CNc1nc2c(c(=O)n(C)c(=O)n2C)n1Cc1ccccc1	none
COc1ccc(N(C(=O)c2ccc(F)cc2)C2=CC3CCC(C2)N3C)cc1 (stereo unspecified)	none
CN(C)c1ccc(C(=O)OCC(=O)NCC2CCCO2)cc1 (stereo unspecified)	CYP2C19 inhib 83
CCN1CCN(C(=O)c2ccccc2N(Cc2ccccc2)S(C)(=O)=O)CC1	none
N#Cc1c(-c2ccccc2)ccnc1Oc1ccccc1	CYP2C19 inhib 52.6 (no result: CD11b adhes enh, CD11b adhes inh)
CC(C)(C)S(=O)c1cccs1 (stereo unspecified)	none
Cc1nnc(NC(=O)C2CCCN(S(=O)(=O)c3ccccc3C(F)(F)F)C2)s1 (stereo unspecified)	CYP2C9 inh 62, CYP2C19 inhib 51
CCN(Cc1ccccc1)C(=O)Cn1cc2c(n1)CCCC2	none
O=C(COC(=O)C1(c2ccccc2F)CCCC1)NC1CCS(=O)(=O)C1 (stereo unspecified)	none
Cc1cc(C)cc(CC2CC(=O)N(c3ccc(Cl)cn3)C2=O)c1 (stereo unspecified)	none
Cc1ccc(-c2csc3nnc(SCC(=O)Nc4cccc(C)n4)n23)cc1	CYP2C9 inh 53, CYP2C19 inhib 57
O=C(O)c1ccc2c(c1)-c1nc3ccccc3n1C2=O	none
CCC(C)[C@H](NC(=O)NC1CCCc2ccccc21)C(=O)O (stereo partly specified)	none
O=C(Nc1ccc2c(c1)OCO2)c1ccccc1SCC(=O)N1CCCC1	none
O=C(Cc1cccs1)N(Cc1cccs1)C1(C(=O)NC2CCCCC2)CCCCC1	none
COC(=O)[C@H](CCSC)NC(=O)Nc1ccc(C)cc1C	CYP2C19 inhib 52
Cc1cccc(C)c1N1C(=O)C2ON(c3ccccc3)C(c3ccncc3)C2C1=O (stereo unspecified)	CYP2C9 inh 100, CYP2C19 inhib 100
CCNC(=O)CSc1nc2ccccc2c(=O)n1CCCOC(C)C	CYP2C9 inh 62, CYP2C19 inhib 76
CCCSc1nnc(-c2ccccc2N)c(=O)[nH]1	none
COc1cc(C2N(c3ccc(Cl)cc3)C(=O)C3CCCN32)cc(OC)c1OC (stereo unspecified)	none
Cc1nc(CCNC(=O)Cc2ccc(Cl)cc2)cs1	CYP2C19 inhib 56.3
COc1cc2c(cc1OC)C(COc1ccc(F)cc1)N(C(=O)c1ccco1)CC2 (stereo unspecified)	CYP2C9 inh 76, CYP2C19 inhib 86
CCOc1cccc(-c2nnc3sc(-c4cc(OC)c(OC)cc4OC)nn23)c1	none
Nc1nc(SCC(=O)N2CCCC2)[nH]c(=O)c1NC(=O)c1ccco1	none
O=C(c1ccc(Cl)cc1Cl)C1(n2cncn2)Oc2ccccc2C1O (stereo unspecified)	CYP2C9 inh 93.0, CYP2C19 inhib 99.0
CCCn1c(NC(=O)C2COc3ccccc3O2)nc2ccccc21 (stereo unspecified)	none
Cc1cc(C(=O)O)c(=O)[nH]c1C	none
Cc1[nH]c2ccccc2c1C(O)CN1CCN(c2cccc(C(F)(F)F)c2)CC1 (stereo unspecified)	none
CCOC(=O)C1(Cc2ccc(O)cc2)NC(c2ccco2)C2C(=O)N(c3ccccc3F)C(=O)C21 (stereo unspecified)	none
O=C(COC(=O)CCc1nc2ccccc2s1)Nc1ccc(S(=O)(=O)N2CCOCC2)cc1	CYP2C9 inh 75.0
CC(C)(C)C1=Nn2c(nnc2C2CCCCC2)SC1	CYP2C19 inhib 68
CNC(=O)CSc1nnc(-c2ccncc2)n1Cc1ccccc1	none (no result: CD11b adhes enh, CD11b adhes inh)
O=C(C(Cc1ccccc1)n1cccc1)N1CCN(Cc2ccccc2)CC1 (stereo unspecified)	CYP2C9 inh 62
CC(C)OC(=S)N/C(=N\S(=O)(=O)c1ccccc1)c1ccccc1	CYP2C9 inh 61.2
Cc1ccc2c(CN3C(=O)NC(C)(c4ccc5c(c4)OCO5)C3=O)cc(=O)oc2c1 (stereo unspecified)	CYP2C9 inh 98, CYP2C19 inhib 92
CCOC(=O)C1=C(C)S/C(=C\N(C)C)C1=O	none
Cc1cccc(-n2cnc3cc([N+](=O)[O-])ccc32)c1	none (no result: CYP2C19 act, CYP2C9 inh, CYP2C9 activ, CYP2C19 inhib)
CC(C)c1ccc(N(CC(=O)NCCSC(C)(C)C)S(C)(=O)=O)cc1	CYP2C19 inhib 61.4
Cc1cc(N2CCCC2=O)c(N)cc1N	none
CC(=O)c1cccc(NC(=O)N2CCCC2C(=O)Nc2cccc(C)c2C)c1 (stereo unspecified)	CYP2C9 inh 87.8, CYP2C19 inhib 89.8
COc1ccc(S(=O)(=O)NCCc2csc(C)n2)cc1C	CYP2C19 inhib 74
O=C(N1CCCCCC1)N1CCN(S(=O)(=O)c2ccccc2)CC1	none
CCOC(=O)c1c(C)[nH]c(C(=O)OC/C(O)=C(\C#N)c2nc3ccccc3[nH]2)c1C	CYP2C9 inh 81, CYP2C19 inhib 58
O=C(COC(=O)/C=C/c1ccccc1Cl)NCCc1ccc(Cl)cc1Cl	none (no result: CYP2C19 act, CYP2C9 inh, CYP2C9 activ, CYP2C19 inhib)
O=C(c1cnn2c(C(F)F)cc(C3CC3)nc12)N1CCCC1	none
CCOc1cc(/C=C2/C(=N)N3C=CSC3=NC2=O)ccc1OCCCOc1ccccc1C	CYP2C9 inh 74 (no result: CD11b adhes enh, CD11b adhes inh)
Cn1c(=O)c(Oc2cc(Cl)cc(Cl)c2)nc2ccccc21	none
O=C(Cn1c(=O)n(CCCCC(=O)NC2CCCC2)c(=O)c2ccccc21)NCCC1=CCCCC1	none (no result: CD11b adhes enh, CD11b adhes inh)
CC1(C)CC2CC(C)(CN2C(=O)COC(=O)c2ccc(Cl)c(N)c2)C1 (stereo unspecified)	none
CCOC(=O)N1CCC(Nc2c(NCCN3CCN(c4ccccc4F)CC3)c(=O)c2=O)CC1	none
Cc1cccc(Oc2nc(-c3ccccc3)cc(C)c2S(C)(=O)=O)c1C	CYP2C9 inh 93, CYP2C19 inhib 63
CN(C(=O)c1ccc(-c2nn(C)c(=O)c3ccccc23)cc1)c1ccccc1	CYP2C9 inh 62.3
CCCCn1c(=NC(=O)c2ccc3c(c2)OCO3)c(C#N)cc2c(=O)n3cccc(C)c3nc21	CYP2C9 inh 57

From PubChem
